The experiment concerns the target KiSS-1 receptor (Homo sapiens) (UniProt Q969F8). Put plainly: Human kisspeptin (KISS1R) small molecule agonists, calcium flux assay in KISS1R-HEK293 cells (AID 1920064). The essentials:
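Cells plated and incubated 18 h; dye added, 1 h at 37 C; compounds in DMSO pinned in; signal read at 480/540 nm every second for 3 min. Each compound tested at 15 concentrations in triplicate.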
(In general: Calcium assays in cells follow changes in intracellular calcium, usually with a dye or a luminescent sensor.)

SMILES strings stand for the structures. Where “and” joins values, the source holds several entries; their conditions need not be identical. Equal entries are not always repeated. Unmarked numbers belong to inactive results. Entries that show only a call come without a potency. Calls of active or inactive are those of the source. Calls come from the whole dose curve; as a rule, active = well fitted activation curve with a large enough effect in the repeat runs; inconclusive = weak or mixed curves; inactive = flat fitted curve, though single readings scatter.
Potency is the fitted concentration of half-maximal effect.

KiSS-1 receptor (Homo sapiens), sequence (Q969F8 whole entry, looked up): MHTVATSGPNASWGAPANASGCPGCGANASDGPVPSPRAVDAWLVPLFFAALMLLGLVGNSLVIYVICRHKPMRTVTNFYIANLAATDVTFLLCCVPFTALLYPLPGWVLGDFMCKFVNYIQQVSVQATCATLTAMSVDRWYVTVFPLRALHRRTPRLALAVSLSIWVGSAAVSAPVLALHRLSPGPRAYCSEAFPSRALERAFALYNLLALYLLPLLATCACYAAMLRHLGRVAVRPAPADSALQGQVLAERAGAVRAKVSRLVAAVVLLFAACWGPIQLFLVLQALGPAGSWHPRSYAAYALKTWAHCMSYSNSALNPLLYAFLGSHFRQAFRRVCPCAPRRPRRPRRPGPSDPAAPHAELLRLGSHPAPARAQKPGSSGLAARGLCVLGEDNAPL

In the case of `Clc1ccc2c(c1)C(N1CCNCC1)=Nc1ccccc1O2`, the Potency result is “inactive”. For `COc1c2ccoc2cc2oc(=O)ccc12`, the Potency result was “inactive”. Consider `CC(=O)C1(C)CC2=C(CCCC2(C)C)CC1C` (configuration not stated), for which the Potency entry is “inactive”. As to `CC1=CCC(C(C)C)=CC1`, the Potency entry is “inactive”. As for `O=C1OC2(c3cc(Br)c(O)c(Br)c3Oc3c2cc(Br)c(O)c3Br)c2c(Cl)c(Cl)c(Cl)c(Cl)c21`, the Potency was 55 µM (active) and 33.4 µM (active).

Turning to `NS(=O)(=O)c1ccc(N2CCCCS2(=O)=O)cc1`, the Potency result was “inactive”. For `C=C(C)C(=O)NCCC[N+](C)(C)C`, the Potency result was “inactive”. With `Cc1c(C(=O)c2c[nH]n(C)c2=O)ccc(S(C)(=O)=O)c1C1=NOCC1`, the Potency entry is “inactive”.

For the compound `CC(=O)CC(=O)Nc1ccccc1C`, the Potency entry is “inactive”.

As for `C/C=C/c1ccc(OC)c(OC)c1`, the Potency result was “inactive”. On to `c1ccc2ncccc2c1`, for which the Potency entry is “inactive”. As for `N#CCC(=O)O`, the Potency entry is “inactive”. As to `CC(C)C(=O)c1c(C(C)C)nn2ccccc12`, the Potency result is “inactive”. On to `C=C(C)[C@@H]1CCC2=CC(=O)C[C@@H](C)[C@]2(C)C1`, for which the Potency entry is “inactive”. As for `C[Si](C)(C)O[Si](C)(C)O[Si](C)(C)C`, the Potency result was “inactive”. For the compound `CC(C)(C)CC(C)(C)c1ccc(Nc2ccc(C(C)(C)CC(C)(C)C)cc2)cc1`, the activation is 0.255% [at 6.97 µM].

Regarding `CC1=CC[C@@H](C(C)(C)O)CC1`, the Potency entry was “inactive”. For `CCCOCCC`, the Potency result is “inactive”. In the case of `NC(=O)c1cccc([N+](=O)[O-])c1`, the Potency result was “inactive”.

Regarding `CCOC(=O)C(C)C(C)=O` (configuration not stated), the Potency entry is “inactive”. For `CCCCCC(CC)OC(=O)CCCOc1ccc(Cl)cc1Cl` (configuration not stated), the Potency entry was “inactive”. For the compound `NC[C@H]1O[C@H](O[C@H]2[C@H](O)[C@@H](O[C@H]3O[C@H](CO)[C@@H](O)[C@H](N)[C@H]3O)[C@H](N)C[C@@H]2N)[C@H](N)[C@@H](O)[C@@H]1O`, the activation was -0.341% [at 15.8 µM]. Regarding `Cc1ncc(CSSCc2cnc(C)c(O)c2CO)c(CO)c1O`, the Potency entry was “inactive”.

On to `NC(=S)Nc1cccc2ccccc12`, for which the activation was 6.64% [at 6.97 µM]. Turning to `O=C(O)c1ccccc1[N+](=O)[O-]`, the Potency entry was “inactive”. On the same count and under the same terms, under `CCCCCCCCCCCCCCC(=O)O` stands “inactive”; under `CC(O)C(CO)C(C)O` (configuration not stated), “inactive”; under `C=C(C)C(=O)OCCCCCCCC(C)C`, “inactive”. `c1ccc(SCCSc2ccccc2)cc1`: the Potency entry was “inactive”. The same measure, in the same setting: under `Nc1ccc(NCCO)c([N+](=O)[O-])c1` stands “inactive”.

For `CCCC(=O)C(C)=O`, the Potency result is “inactive”. `CCOC(=O)n1ccn(C)c1=S`: the Potency entry is “inactive”. For `COc1cccc2c1C(=O)c1c(O)c3c(c(O)c1C2=O)C[C@@](O)(C(=O)CO)C[C@@H]3O[C@H]1C[C@H](N)[C@H](O)[C@H](C)O1`, the Potency entry is “inactive”. Consider `Nc1cc(C(Cl)=C(Cl)Cl)c(S(N)(=O)=O)cc1S(N)(=O)=O`, for which the Potency entry is “inactive”. Take `OCC(CO)(CO)CO`: the Potency result is “inactive”. For `CC(=O)[O][Al][O]C(C)=O`, the Potency entry is “inactive”. Turning to `CCC(=O)OCc1ccccc1`, the Potency result was “inactive”.

`C=C(C)C(=O)OCCOP(=O)(O)O`: the Potency entry was “inactive”. Regarding `O=C(c1ccc(O)cc1O)c1ccc(O)cc1O`, the Potency entry was “inactive”. Consider `CC#N`, for which the Potency entry was “inactive”. As to `CNCCS(=O)(=O)O`, the Potency result is “inactive”.

`COC(OC)OC`: the Potency result was “inactive”. In the case of `COC(=O)C1=C(C)NC(C)=C(C(=O)OCC(C)C)C1c1ccccc1[N+](=O)[O-]` (configuration not stated), the Potency result is “inactive”. As for `CC(C)(C)C1CCCCC1O` (configuration not stated), the Potency entry was “inactive”. For `c1coc(CNc2ncnc3nc[nH]c23)c1`, the Potency entry is “inactive”. Consider `CC(C)N=C(N)/N=C(\N)Nc1ccc(Cl)cc1`, for which the Potency entry is “inactive”. For `CC(C)=CCCC(C)CC=O` (configuration not stated), the Potency entry is “inactive”.

Turning to `CC1=NN(c2ccc(S(=O)(=O)O)cc2)C(=O)C1`, the Potency entry was “inactive”.

For `Cn1cnc([N+](=O)[O-])c1Sc1ncnc2nc[nH]c12`, the Potency result was “inactive”. For the compound `O=c1[nH]c(=O)c2ccccc2o1`, the Potency result is “inactive”. Take `CCOC(/C=C(\C)CCC=C(C)C)OCC`: the Potency entry was “inactive”.

For `CCCCC(CC)COC(=O)CC(C(=O)OCC(CC)CCCC)S(=O)(=O)O` (configuration not stated), the Potency entry is “inactive”.
